Screening results: PubChem BioAssay, several laboratories
Shown are actives, neighbours in structure and some others; about 2.8% of the full set was active somewhere.
SENP7 block = blocks the human protease SENP7 | Q9BQF6 | inhibition, % at 5 µM | recombinant SENP7, Z-RLRGG-aminoluciferin luminescence, 40 min | 330,000 tested, 1.5% active;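 active means inhibition above about 50% at the single test dose, limit read from the data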
SENP6 block = inhibitors of human SENP6 protease; Recombinant SENP6 catalytic domain, aminoluciferin luminescence; inhibition, % at 10 µM; 330,000 tested, 1.8% active; AID 2599;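 active means inhibition above about 50% at the single tested dose, limit read from the data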
SENP8 block-1 = SENP8 protease inhibition; inhibition, % at 10 µM; purified SENP8, Z-RLRGG-aminoluciferin cleavage, luminescence; 330,000 tested, 1.2% active; Q96LD8; in the data active means inhibition above about 50%
SENP8 block-2 = SENP8 (human) protease inhibition; Q96LD8; inhibition, % at 20 µM; 360,000 tested, 0.64% active; AID 602440; recombinant SENP8, Nedd8 substrate fluorescence; in the data active means inhibition mostly above about 40%, no sharp cut-off; inactive means mostly below about 27%
HSP90 inh = blocks HSP90-mediated luciferase refolding in reticulocyte lysate. Rabbit reticulocyte lysate, luciferase refolding luminescence, 3 h. inhibition, % at 5.6 µM. 290,000 tested, 0.91% active. AID 1789;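 active means inhibition above the screen-wide mean plus 3 SD, computed separately per campaign, cut at about 16% in these data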;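 further: inhibitors lower the luminescence because luciferase stays unfolded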
HSP90 confirm = HSP90 inhibition, confirmation assay; shares compounds with HSP90 inh; rabbit reticulocyte lysate, luciferase refolding luminescence, 3 h; inhibition, % at 5.9 µM; 2,300 tested, 64% active; AID 1846; in the data active means inhibition above about 18%
luciferase ctr = counter-screen for HSP90 inhibitors: inhibitors of firefly luciferase; shares compounds with HSP90 inh; purified native firefly luciferase, luminescence; inhibition, % at 5.9 µM; 2,300 tested, 48% active;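 active means inhibition above the mean inhibition of all tested sample wells plus 3 SD, cut at about 10% in these data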
Target sequence (P08659 whole entry, looked up): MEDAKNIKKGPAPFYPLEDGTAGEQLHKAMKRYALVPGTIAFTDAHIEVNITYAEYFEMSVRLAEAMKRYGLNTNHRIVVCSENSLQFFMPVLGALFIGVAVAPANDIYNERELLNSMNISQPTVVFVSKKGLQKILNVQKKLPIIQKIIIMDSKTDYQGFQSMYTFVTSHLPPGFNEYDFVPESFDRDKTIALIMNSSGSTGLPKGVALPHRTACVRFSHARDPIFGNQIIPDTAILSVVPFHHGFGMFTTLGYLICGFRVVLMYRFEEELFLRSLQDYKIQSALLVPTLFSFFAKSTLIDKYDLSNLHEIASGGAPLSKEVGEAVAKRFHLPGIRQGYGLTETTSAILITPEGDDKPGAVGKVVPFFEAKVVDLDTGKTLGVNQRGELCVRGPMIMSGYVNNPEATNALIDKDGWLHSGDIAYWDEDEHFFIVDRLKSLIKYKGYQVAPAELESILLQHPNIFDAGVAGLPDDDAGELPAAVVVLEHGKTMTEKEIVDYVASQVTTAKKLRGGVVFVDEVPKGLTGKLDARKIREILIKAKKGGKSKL
Hits are given with their value; n = inactive; x = no result given.

SMILES	SENP7 block	SENP6 block	SENP8 block-1	SENP8 block-2	HSP90 inh	HSP90 confirm	luciferase ctr
O=C(CNC(=O)Cc1ccc(Cl)cc1)NCC(=O)N1CCCCC1	n	n	n	n	22.7	n	n
Nc1ccc(Nc2nc(-c3cccs3)cs2)cc1	n	n	n	n	n	x	x
O=C(NCCc1ccc([N+](=O)[O-])cc1)c1ccccc1	n	n	n	n	n	x	x
COc1cc(/C=N/N2CCN(c3ccccc3)CC2)cc(OC)c1OC(C)=O	n	n	n	n	n	x	x
CCCc1ccc(OC(=O)c2cccs2)cc1	n	n	n	n	n	x	x
CCOc1ccccc1Nc1nc(-c2sc(NC(=O)c3ccccc3)nc2C)cs1	63.9	72.4	58.8	x	46.3	25.1	n
Cc1nc(N)sc1-c1csc(NCc2ccccc2)n1	n	n	n	n	56.4	n	n
O=C(O)COc1ccccc1/C=N/NC(=O)CSc1nnc(-c2ccc(Cl)cc2)n1C1CCCCC1	n	n	n	n	n	x	x
Cc1ccccc1CNC(=O)c1ccccc1C	n	n	n	n	n	x	x
Cc1cccc(C(=O)Nc2nc(C)c(C(=O)Nc3ccc4c(c3)CCC4)s2)c1	n	n	n	n	79.7	82.9	15.1
CC(C)Oc1ccc(NC(=O)CCC(=O)O)cc1	n	n	n	n	n	x	x
CC(C(=O)Nc1ccc(F)c(F)c1)N1CCN(C)CC1 (stereo unspecified)	n	n	n	n	n	x	x
CCOC(=O)c1c(NC(=O)C(NCCN(C)C)c2ccccc2)sc2c1CCCC2 (stereo unspecified)	n	n	n	n	23.2	n	n
Cc1nnc(N/N=C/c2ccc(-c3ccccc3F)o2)n1N	n	n	n	n	64.6	18.1	n
CCc1ccc(/C=C2\SC(=S)N(CCCC(=O)Nc3ccccn3)C2=O)cc1	n	n	n	n	27.9	32.5	n
O=C(c1ccc(-c2ccccc2Cl)o1)N1CCCCCCC1	x	x	x	n	x	x	x
COc1ccccc1C(NC(C)=O)c1cc(Cl)c2cccnc2c1O (stereo unspecified)	n	n	n	n	23.7	n	n
CNc1nc(-c2ccc([N+](=O)[O-])cc2)cs1	n	n	n	n	n	x	x
CCN(CC)CCN(C)C(=O)c1ccc(OC2CCN(C(=O)C3CC3)CC2)cc1	n	n	n	n	n	x	x
CN(C)c1ccc(NC(=O)c2cnsn2)cc1	n	n	n	n	26.0	48.0	40.4
CCOC(=O)c1sc(N/N=C/c2ccccc2)nc1C	n	n	n	n	n	x	x
O=C(N/N=C/c1cccnc1)NC12CC3CC(CC(C3)C1)C2	n	n	n	n	31.8	n	n
O=c1oc2cc(OCc3c(F)cccc3Cl)ccc2cc1-c1ccccn1	n	n	n	n	n	x	x
Cc1cc(/C=N/NC(=O)c2cccs2)c(C)n1-c1ccccc1	n	n	n	n	57	71	66
O=C(O)CSc1nnc(Cn2nnc3ccccc32)n1CCc1ccccc1	n	n	n	n	25	n	n
SMILES	SENP7 block	SENP6 block	SENP8 block-1	SENP8 block-2	HSP90 inh	HSP90 confirm	luciferase ctr
CCCn1c2ccccc2c2cnn(CC(=O)N(CC)CC)c(=O)c21	n	n	n	n	n	x	x
Cc1ccc2c(COC(=O)c3ccc(NC(=O)CC#N)cc3)cc(=O)oc2c1C	n	n	n	n	19	22	n
O=C(CC1CS(=O)(=O)CC1CC(=O)Nc1ccc2c(c1)OCCO2)Nc1ccc2c(c1)OCCO2 (stereo unspecified)	n	n	n	n	59	68	62
Cc1ccc(NC(=S)Nc2cccc3ccccc23)cc1F	n	93	89	n	19	30	n
O=C(O)c1ccc(C=NN2CCCCCC2)cc1	x	x	x	n	x	x	x
c1csc(CNc2ccc3c(c2)OCCO3)c1	x	x	x	n	31.1	21.5	14.9
COc1cc(SC)ccc1C(=O)Nc1ccccn1	n	n	n	n	18	47	38
Cc1coc2c(C)c3oc(=O)c(CC(=O)N[C@@H](CC(C)C)C(=O)O)c(C)c3cc12	n	n	n	n	n	x	x
Cc1cc(-c2csc(NC(=O)c3ccc(S(=O)(=O)N(C)C)cc3)n2)c(C)n1-c1ccccc1	n	n	n	n	21.6	40.9	n
O=C(NC1CCCCC1)c1ccc2c(c1)OCO2	n	n	n	n	n	x	x
O=C(c1ccco1)N1CCN(C2CN(Cc3ccc(F)cc3)S(=O)(=O)C2)CC1 (stereo unspecified)	x	x	x	n	x	x	x
CCOc1ccc(OCC(=O)OC(C)C(=O)Nc2ccc(Cl)cn2)cc1 (stereo unspecified)	n	n	n	n	x	x	x
CN1CCN(C2=C(NS(=O)(=O)c3ccccc3)C(=O)c3ccccc3C2=O)CC1	n	n	n	n	n	x	x
COCCCN=C1NN=C(c2cc(C)n(-c3ccccc3F)c2C)CS1	n	n	n	n	18	70	64
CC(C)OP(=O)(c1ccc(N(C)C)cc1)C(O)c1ccc(N(C)C)cc1 (stereo unspecified)	n	n	n	n	30	n	n
Cc1ccnc(SC2CC(=O)N(c3ccc(C(C)C)cc3)C2=O)n1 (stereo unspecified)	n	n	n	n	32.3	n	n
O=C(O)c1cc(N/N=C/c2cccnc2)ccc1Cl	n	n	n	n	29.9	38.7	n
c1ccc(-c2nc(-c3cccs3)[nH]c2-c2ccccc2)cc1	n	n	n	n	n	x	x
COc1cccc(Nc2nc(-c3sc(N)nc3C)cs2)c1	n	n	n	n	17.1	n	n
COCCNC(=O)CN1CCN(S(=O)(=O)c2ccc3c(c2)CCCC3)CC1	n	n	n	n	x	x	x
CCn1cc(SCC(=O)NCC2CCCO2)c2ccccc21 (stereo unspecified)	n	n	n	n	x	x	x
O=C(Nc1ccc(Oc2ccc3ccccc3c2)cc1)c1ccco1	n	n	n	n	n	x	x
CC(=N\NC(=O)c1ccccc1)/C(=N/O)C(=O)Nc1ccccc1	n	n	n	n	72.7	n	n
O=c1c2ccccc2cnn1-c1ccc(Cl)nn1	n	n	n	n	n	x	x
